Screening data deposited in PubChem BioAssay by several laboratories.
Shn3 3UTR inh: reduction of Shn3 3'UTR firefly luciferase signal, primary screen, Schnurri-3 inhibitor project, cell-based, Clone20 osteoblasts, set 2. Clone20 osteoblast Shn3 3'UTR firefly luciferase, 24 h. inhibition, % at 12.5 µM. actives 0.52% (n = 360,000);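 active = mean inhibition of at least 75% with every replicate also reaching 75%; inconclusive = mean inhibition at least 75% but some replicate below; inactive = mean inhibition below 75%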
697 NFkB inh: inhibitors of PMA/ionomycin-induced NF-kB reporter, 697 cells, primary screen, B-cell NF-kB inhibitor project, cell-based, luminescence, uHTS; 697 B-cell NF-kB luciferase reporter, 16 h; inhibition, % at 4 µM; actives 0.33% (n = 330,000); in the data active = inhibition above about 35%
LMP1 NFkB inh: EBV LMP1-driven NF-kappaB luciferase reporter inhibitors, primary screen, cell-based, luminescence, single point. LMP1-induced NF-kappaB luciferase reporter cells. inhibition, % at 12.5 µM. actives 0.69% (n = 350,000). AID 504558, 2011; in the data active = inhibition above about 41%; inconclusive = no clear call, values can overlap the other calls
Gli-Sufu antag: Gli-Sufu pathway antagonists, primary screen, luciferase luminescence, Sufu-KO-LIGHT cells, uHTS. inhibition, % at 5 µM. Sufu-KO-LIGHT fibroblasts, Gli luciferase reporter luminescence. actives 0.74% (n = 340,000). AID 588413, 2011;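 active = inhibition above about 55%, limit read from the data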
TRPM1 prom inh: inhibitors of MITF-dependent TRPM1 promoter reporter, primary screen, cell-based, SK-MEL-5, single point, luciferase | inhibition, % at 12.5 µM | SK-MEL-5 TRPM1 promoter luciferase, 24 h | actives 0.83% (n = 330,000);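 active = mean inhibition across replicates of 60% or more, whatever share of single replicates reaches that level; inconclusive = some that reach 60%, reason not given; inactive = mean inhibition across replicates below 60%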
Jurkat NFkB inh: inhibitors of induced NF-kB luciferase reporter, primary screen, TCR NF-kB activation inhibitor project, cell-based, luminescence, uHTS; Jurkat, PMA/ionomycin-induced NF-kB luciferase reporter; inhibition, % at 4 µM; actives 0.53% (n = 330,000); in the data active = inhibition above about 50%
Gli antag conf: Gli-SUFU pathway antagonists, confirmation, single concentration, luciferase luminescence, Sufu-KO-LIGHT cells. inhibition, % at 5 µM. Gli luciferase reporter. actives 40% (n = 2,500). shares compounds with Gli-Sufu antag;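 active = mean inhibition at 5 µM reaching about 45%, limit read from the data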
SufuKO cytotox: cytotoxicity in Sufu-KO-LIGHT cells, confirmation, cytotoxicity control for Gli-SUFU antagonist project, cell-based, ATP luminescence, single concentration; actives 32% (n = 2,500); AID 651994, 2013; shares compounds with Gli-Sufu antag; cytotoxicity, % at 5 µM;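 active = mean cytotoxicity at 5 µM above about 25%, limit read from the data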;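 also: cells exposed to compound overnight for roughly 16 to 18 hours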
Wnt3a counter: Wnt3a reporter signal inhibition, confirmation, counter-screen for Gli-SUFU antagonist project, Wnt-LIGHT cells, luminescence, single concentration; inhibition, % at 6.25 µM; actives 20% (n = 2,500); shares compounds with Gli-Sufu antag; AID 651995, 2013; Wnt3a-driven luciferase reporter;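 active = mean inhibition above about 25%, limit read from the data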
A number is an active result; - = inactive; ? = inconclusive; . = not tested or not shown. Most compounds without a hit are left out; they make up all but 2.3% or so of the library.

SMILES	Shn3 3UTR inh	697 NFkB inh	LMP1 NFkB inh	Gli-Sufu antag	TRPM1 prom inh	Jurkat NFkB inh	Gli antag conf	SufuKO cytotox	Wnt3a counter
CC(C)c1cc(C(=O)N2CCCC(Nc3ccc(F)cc3)C2)nc(N)n1 (stereo not drawn)	-	-	-	-	-	-	.	.	.
COc1ccccc1-n1c(=O)c2c3c(sc2n2c(SC)nnc12)CCC3	-	-	-	-	-	-	-	-	-
CC(Oc1ccc(Br)cc1)C(=O)Nc1ccncc1 (stereo not drawn)	-	-	-	-	-	-	.	.	.
C#CCOCCOCCOCCNc1nc(N2CCN(C(=O)CCCCCCCCCCNC(=O)[C@H](CO)n3cc(CCCSC)nn3)CC2)nc(N2CCN(C(=O)CCCCCCCCCCNC(=O)[C@H](CCCCN)n3cc(CCO)nn3)CC2)n1	-	-	-	-	-	-	.	.	.
O=C(NNc1ccccn1)C(=O)NNS(=O)(=O)c1ccc(F)cc1	-	-	-	-	-	-	.	.	.
CCC1(C)Cc2ccccc2-c2c1c(=O)n(Cc1ccccc1)c1nnnn21 (stereo not drawn)	-	-	-	75	-	-	-	-	-
Cc1ccc(C#N)c(SCc2nnc(-c3ccc(Cl)cc3)o2)n1	-	-	-	75	-	-	88	60	99
COc1ccc(CNC(=O)COc2ccc([N+](=O)[O-])cc2)cc1	-	-	-	-	-	-	.	.	.
COc1cc(/C=N/NC(=O)c2ccc3c(c2)OCO3)ccc1O	-	-	-	-	-	-	.	.	.
COc1ccc2[nH]c3c(c2c1)CCN1C(=O)C(CC(=O)NCc2ccc(OC)c(OC)c2)C[C@H](C(=O)N(C(C)C)C(C)C)[C@@]31C (stereo partly drawn)	-	-	-	-	-	.	.	.	.
COc1ccc(CSc2n[nH]c(=O)[nH]c2=O)cc1	-	.	-	.	.	.	.	.	.
C/C(=N\Nc1cc(N2CCCCC2)nc(C)n1)c1ccc(Br)cc1	-	-	-	79	-	-	52	45	-
CC(C)NC(=O)c1ccccc1NC(=O)C1CCCO1 (stereo not drawn)	-	-	-	58.5	-	-	-	-	-
O=C(NCC1CCCO1)c1nn2cccnc2c1Cl (stereo not drawn)	-	-	-	-	-	-	.	.	.
Clc1ccc(-c2nnc(Sc3nc4ccccc4o3)c3ccccc23)cc1	-	-	-	-	-	-	.	.	.
CCc1[nH]c(=O)c(C#N)c2c1CCCC2	-	-	-	-	-	-	-	-	-
COc1ccccc1CCNC(=O)c1cc(-c2ccncc2)nc2ccc(Br)cc12	-	.	-	67	-	.	-	25	-
CCOc1ccc(-n2nc3ccc(N)cc3n2)cc1	-	-	-	-	-	-	.	.	.
CC(Sc1nc2ccccc2c(=O)n1C)C(=O)NC1CCCCC1C (stereo not drawn)	?	-	-	59.2	-	-	55.1	-	-
O=C(CCC(=O)N1CCN(c2ccc(O)cc2)CC1)c1ccc(Br)cc1	.	-	.	.	.	-	.	.	.
CCN(Cc1ccccc1)C(=O)COC(=O)c1cc(S(=O)(=O)Nc2ccccc2OC)ccc1O	-	-	-	58	-	-	-	-	-
CCOc1ccc(OCC)c(NC(=O)CN2CCN(C(=O)c3ccco3)CC2)c1	-	-	-	-	-	-	.	.	.
CCn1c(-c2cc(Br)cc(OC)c2O)nc2cc(S(=O)(=O)N(C)C)ccc21	-	-	-	-	-	-	.	.	.
O=C(Nc1ccc2nc3ccccc3nc2c1)c1ccccc1	-	.	-	-	-	.	.	.	.
COC(=O)Cn1c(=NC(=O)C(C)(C)C)sc2c(C)cc(C)cc21	-	-	-	-	.	-	.	.	.
SMILES	Shn3 3UTR inh	697 NFkB inh	LMP1 NFkB inh	Gli-Sufu antag	TRPM1 prom inh	Jurkat NFkB inh	Gli antag conf	SufuKO cytotox	Wnt3a counter
Cc1nc2ncccn2c1-c1csc(Nc2ccc(N(C)C)cc2)n1	-	.	-	62	-	.	57	45	-
C[N+]1=C(/C=C/Nc2ccccc2Cl)C(C)(C)c2ccccc21	-	-	-	56.2	-	-	52.2	38.5	-
COc1cccc(-c2ccc(SCC(=O)c3ccccc3)nn2)c1	-	-	-	55.3	-	-	-	-	-
Cc1ccc(-n2c(C)cc(C3=NNC(=NC4CC4)SC3)c2C)cc1C	-	-	-	60	-	-	67	29	71
Cc1ccc(Cl)c(NC(=S)N(CCCN2CCOCC2)Cc2ccco2)c1	-	-	-	-	-	-	.	.	.
CN1/C(=C\C(=O)COC(=O)Cn2nnc(-c3ccccc3)n2)C(C)(C)c2ccccc21	-	-	-	71	-	-	68	43	34
CCOc1ccccc1NC(=O)CCN1CCN(S(=O)(=O)c2ccc(Br)cc2)CC1	-	-	-	-	-	-	-	-	-
COc1ccc(N2CC(C(=O)NCc3nnnn3-c3ccc(C)c(C)c3)CC2=O)cc1 (stereo not drawn)	-	-	-	-	-	-	-	-	-
Cc1csc(N/N=C/c2c(F)cccc2Cl)n1	-	-	-	-	-	-	.	.	.
COc1ccc(-n2sc3c(c2=S)-c2cc(OC)ccc2NC3(C)C)cc1	-	-	-	-	-	-	.	.	.
O=C(CCl)Nc1ccc(S(=O)(=O)NC2=NCCCCC2)cc1	-	-	-	-	-	-	.	.	.
CC(=O)Nc1ccc(NC(=O)CSc2nc(C)nc3sc(C)c(C)c23)cc1	-	-	-	-	-	-	.	.	.
COc1ccc(C2c3ccc4ccccc4c3Oc3ncn(CCCO)c(=N)c32)cc1 (stereo not drawn)	-	-	-	-	-	-	.	.	.
O=C(CC(Cc1ccccc1)C(=O)O)Nc1cccc(C(F)(F)F)c1 (stereo not drawn)	-	-	-	-	-	-	-	-	-
COc1cccc(C2C3=C(CCCC3=O)Nc3nc(-c4cc(OC)c(OC)c(OC)c4)nn32)c1 (stereo not drawn)	-	-	-	-	-	-	.	.	.
COc1ccc(Cl)cc1C(=O)NNC(=S)NC(=O)c1cc(-c2ccc(Cl)cc2)nc2ccccc12	-	-	-	-	-	-	.	.	.
CCC(CC)C(=O)c1c[nH]c(C(=O)NCCOC)c1	-	-	-	-	-	-	.	.	.
O=S(=O)(c1ccc(F)cc1)N1CCCC(CO)C1 (stereo not drawn)	-	-	-	-	-	-	-	-	-
CNC(=S)/N=C/NOCc1ccc(Cl)cc1Cl	-	-	-	-	-	-	-	-	-
